# Screening data: PubChem, National Center for Advancing Translational Sciences (NCATS)
# Shown are actives, neighbours in structure and some others; about 9.9% of the full set was active somewhere.
# Tau fluor counter = counter-screen for tau fibril formation inhibitors | tau K18 P301L Alexa594 fluorescence, heparin fibrillization | AID 1463 | Potency, µM (top dose mostly 57.7 µM), inactives show at the top dose activity change, negative = decrease | hit rate 0.93% among 280,000; active = well fitted curve in the direction sought with a large enough effect; inconclusive = small, poorly fitted or top-dose-only effect, or another doubt; inactive = no such curve, though single readings can be large; an effect the other way counts as inactive or inconclusive; note: nearly all actives have a fitted effect of over 55% in size
#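 Human tau K18 P301L (15 uM unlabeled, 0.24 uM Alexa 594-labeled) in 100 mM sodium acetate pH 7 with 20 uM heparin, 6 hr at 37 C. ThT 30 uM added, 1 hr ambient; Alexa 594 FP and total fluorescence read at 555/632 nm.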
# Tau ThT inhib = blocks human tau fibril formation measured by thioflavin T. P10636. recombinant tau K18 P301L, heparin-induced fibrillization, ThT fluorescence. Potency, µM (series often up to 57.4 µM), without a hit: at the top dose activity, negative = inhibition, actives largely listed as inhibitors. hit rate 2.1% among 270,000. AID 1460; active = well fitted curve in the direction sought with a large enough effect; inconclusive = small, poorly fitted or top-dose-only effect, or another doubt; inactive = no such curve, though single readings can be large; an effect the other way counts as inactive or inconclusive; note: nearly all actives have a fitted effect of over 55% in size
# Target sequence (P10636 561-689 P618L limits assumed): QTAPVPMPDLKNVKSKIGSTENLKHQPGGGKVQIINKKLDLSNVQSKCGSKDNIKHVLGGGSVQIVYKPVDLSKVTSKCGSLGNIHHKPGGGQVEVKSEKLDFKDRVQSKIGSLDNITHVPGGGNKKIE
#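 Tau K18 P301L fragment (15 uM unlabeled plus 0.24 uM Alexa 594-labeled) in 100 mM sodium acetate pH 7 with compound, fibrillization induced by 20 uM heparin for 6 hr at 37 C. Thioflavin T (30 uM) added, fluorescence read after 1 hr (ex 450, em 510 nm).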
# HPGD inh = HPGD (human) dehydrogenase inhibition; Potency, µM, without a hit: top-dose activity change, negative = inhibition, usual class: inhibitors; P15428; purified HPGD, NADH fluorescence kinetic, PGE2 substrate; hit rate 4.3% among 150,000; AID 894
#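 20 nM HPGD preincubated 15 min at room temperature with compound in 50 mM Tris-HCl pH 8, 0.01% Tween 20. Started with 1 mM NAD+ and 30 uM prostaglandin E2; NADH fluorescence (360/450 nm) read 5 times over 30-s intervals, last minus first.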
# ALDH1A1 block = inhibitors of human aldehyde dehydrogenase 1A1; P00352; Purified ALDH1A1, NADH fluorescence, propionaldehyde substrate; Potency, µM (top dose mostly 75.3 µM), without a hit: at the top dose activity, negative = inhibition, hits mostly inhibitors; hit rate 7.3% among 220,000;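 note: plate controls were no enzyme wells and a reference inhibitor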
# Target sequence (P00352 whole entry, looked up): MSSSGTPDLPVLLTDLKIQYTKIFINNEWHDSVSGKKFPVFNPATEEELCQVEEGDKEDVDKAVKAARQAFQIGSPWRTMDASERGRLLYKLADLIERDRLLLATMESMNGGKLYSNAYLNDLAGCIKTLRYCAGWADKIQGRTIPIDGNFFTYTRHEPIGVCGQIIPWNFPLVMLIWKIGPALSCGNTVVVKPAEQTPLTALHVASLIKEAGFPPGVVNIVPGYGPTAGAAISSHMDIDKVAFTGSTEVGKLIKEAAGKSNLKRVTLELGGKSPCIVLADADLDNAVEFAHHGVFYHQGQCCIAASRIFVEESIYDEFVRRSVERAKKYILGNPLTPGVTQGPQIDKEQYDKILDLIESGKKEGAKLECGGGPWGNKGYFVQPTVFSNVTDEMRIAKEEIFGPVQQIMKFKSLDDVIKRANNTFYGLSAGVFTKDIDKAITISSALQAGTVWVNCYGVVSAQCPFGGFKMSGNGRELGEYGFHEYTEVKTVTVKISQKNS
# KDM4E inh = blocks human JMJD2E demethylase activity. B2RXH2. JMJD2E catalytic domain, FDH-coupled NADH fluorescence (FDH is formaldehyde dehydrogenase). Potency, µM (series often up to 57.1 µM), inactives show top-dose activity change, negative = inhibition, usual class: inhibitors. hit rate 1.6% among 230,000. AID 2147;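 note: 0% = wells with enzyme and -100% = buffer wells without enzyme; nearly all actives have a fitted effect of over 50% in size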
# Tau FP inhib = inhibitors of human tau fibril formation. AID 1468. hit rate 0.39% among 280,000. Potency, µM (titrated, usually from 57.7 µM), for inactives: top-dose activity, negative = inhibition, hits mostly inhibitors. K18 P301L tau heparin fibrillization, Alexa594 FP, 6 h; active = well fitted curve in the direction sought with a large enough effect; inconclusive = small, poorly fitted or top-dose-only effect, or another doubt; inactive = no such curve, though single readings can be large; an effect the other way counts as inactive or inconclusive; note: nearly all actives have a fitted effect of over 55% in size
#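 Heparin (20 uM) drove fibril formation of recombinant tau K18 P301L, 15 uM unlabeled with 0.24 uM Alexa 594 label, for 6 hr at 37 C in 100 mM sodium acetate pH 7. Fluorescence polarization (555/632 nm) read 1 hr after 30 uM ThT.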
# Numbers without * were called inactive; ? = inconclusive; nt = not tested or not shown; [ ] = dose if it differs, or a comment. Unless noted, calls come from the whole dose curve; as a rule, active = well fitted inhibition curve with a large enough effect (not every such curve was filed as active); inconclusive = small, poorly fitted or top-dose-only effect, or another doubt; inactive = no such curve, though single readings can be large or run the other way. Unless noted, % is set by controls: 0 for no effect and ±100 for the full control effect; potency is the fitted concentration of half-maximal effect.
SMILES,Tau fluor counter,Tau ThT inhib,HPGD inh,ALDH1A1 block,KDM4E inh,Tau FP inhib
Cc1nn(C(=O)c2ccc(Cl)cc2)c(C)c1Sc1ccc(Cl)cc1,1.6%,-8.4%,nt,nt,nt,7.2%
COC(=O)Oc1nsnc1N1CCOCC1,-16.5%,?,14.1µM*,3.98µM*,?,?
CC1=C(C(=O)Nc2ccccc2C)C(c2ccc(C)o2)NC(=S)N1 (stereo unspecified),-2.1%,-2.7%,-5.2%,?,-11.4%,-3.9%
Cc1ccc(C(=O)NCCn2cc(SCC(=O)Nc3cc(C)on3)c3ccccc32)cc1,?,?,-6.2%,12.6µM*,3.2%,3.8%
Cc1ccc(O)c(-c2cc(-c3ccccc3[N+](=O)[O-])[nH]n2)c1,?,?,4.47µM*,11.1%,4.8%,8.8%
COc1ccc(NC(=O)c2ccco2)cc1S(=O)(=O)N1CCOCC1,4.8%,4.6%,nt,2.3%,10.8%,8.1%
Cc1c(C(=O)NNc2cc(=O)n(C)c(=O)n2C)cccc1[N+](=O)[O-],-4.2%,-16.3%,nt,3.3%,10.9%,-6.3%
Fc1cccc(CSc2nc3ncccc3[nH]2)c1,-2.2%,3.1%,17.8µM*,?,2.6%,-1.1%
N#Cc1cc2c([nH]c1=S)CCCC2,-7.2%,?,14.1µM*,8.91µM*,0.5%,-12.9%
Cc1ccc2nc(C(F)OC(F)(F)F)[nH]c2c1 (stereo unspecified),2.1%,-9.3%,?,0.708µM*,-0.4%,-1.6%
CNC(=O)/C(C#N)=C/c1c(N(Cc2ccccc2)Cc2ccccc2)nc2ccccn2c1=O,-16.0%,?,-7.4%,?,?,-3.9%
CCOCC(=O)Nc1cc([N+](=O)[O-])ccc1OC,-0.5%,3.4%,nt,22.4µM*,2.0%,0.7%
CCS(=O)(=O)c1ccc(C(=O)Nc2ccccc2OC)c(Cl)c1Cl,-1.8%,-3.3%,nt,1.9%,3.4%,1.8%
O=C(N/N=C/C=C\c1ccccc1[N+](=O)[O-])c1ccncc1,-2.4%,-8.9%,nt,?,-6.5%,8.8%
CCOC(=O)C1(Cc2ccccc2Cl)CCN(S(=O)(=O)N(C)C)CC1,-21.7%,-13.4%,nt,8.91µM*,-12.5%,0.4%
CC(=C/c1ccc(C(C)C)cc1)/C=N/NC(=O)CSc1ccccn1,?,?,-22.7%,?,-10.4%,-1.5%
CCc1nnc(NC(=O)CSc2nccn2-c2cccc(C)c2C)s1,-10.2%,-7.8%,-16.4%,15.8µM*,1.2%,?
CCN1C(=O)S/C(=C/c2ccsc2)C1=O,-4.5%,-4.5%,-28.4%,?,-3.3%,7.8%
N#C/C(=C\c1cc(Cl)ccc1O)C(=O)NC1CCCCC1,-9.8%,-15.1%,-9.8%,-12.2%,-5.2%,2.5%
COc1ccc(NC(=O)Cn2c(=O)c3cccn3c3ccccc32)cc1,?,-9.3%,nt,nt,nt,17.8µM*
COc1ccc(N=Nc2n(C)c3ccccc3[n+]2C)cc1,?,3.16µM*,nt,nt,?,?
Cc1cc(C)c(NS(=O)(=O)c2ccc3c(c2)NC(=O)CCS3)c(C)c1,-21.4%,-9.1%,nt,nt,nt,-0.6%
CN1CCC(=NNc2ccc(S(=O)(=O)N3CCOCC3)cc2[N+](=O)[O-])CC1,-10.2%,-22.8%,-14.4%,-0.2%,-23.0%,1.4%
CCc1nc2sc3ccccc3c(=O)c2c(=O)n1Cc1ccco1,-6.8%,?,-4.9%,?,2.6%,-6.5%
O=C(CN1CCCC1)Nc1ccc(Oc2ccc(NC(=O)CN3CCCC3)cc2)cc1,-12.8%,-7.0%,25.1µM*,-14.8%,-1.6%,-6.2%
SMILES,Tau fluor counter,Tau ThT inhib,HPGD inh,ALDH1A1 block,KDM4E inh,Tau FP inhib
Cc1[nH]c2ccccc2c1/C=N/NC(=O)c1cc(-c2cccs2)[nH]n1,12.6µM*[quencher],5.62µM*,-22.5%,-3.4%,?,?
CCN1CCN(C(=O)NC(C(=O)NC2C(=O)N3C2SC(C)(C)C3C(=O)O)c2ccccc2)C(=O)C1=O (stereo unspecified),0.3%,-0.2%,-6.6%,1.3%,-7.8%,-2.4%
O=C(CSc1nc2ccccc2s1)NNC(=S)Nc1ccc(Br)cc1,?,?,-10.9%,8.91µM*,43.3%,2.4%
CCc1ccc(CNC(=O)Cc2ccc(NC(=O)N3CCSc4ncccc43)cc2)cc1,-11.7%,-2.2%,nt,nt,nt,10.0%
N=C1/C(=C\c2ccc(OCc3ccccc3)cc2)C(=O)N=C2SC(N3CCCC3)=NN12,?,3.98µM*,nt,2.3%,-28.6%,-8.5%
Cc1nc2nc(CCc3ccccc3)nn2c(C)c1Cl,-1.1%,-4.6%,0.1%,-7.7%,3.4%,0.6%
O=C(c1ccco1)N1CCN(C(=O)C2(S(=O)(=O)c3ccc(Cl)cc3)CC2)CC1,10.9%,4.4%,-8.4%,5.2%,-1.6%,7.3%
Cc1ccc(C(=O)N2CCN(c3ccc([N+](=O)[O-])c(NCc4cccnc4)c3)CC2)cc1,-7.8%,12.6µM*,-9.3%,12.6µM*,-5.1%,10.4%
COc1ccc(-c2nc3cnc(N4CCOCC4)nc3n(C)c2=O)cc1,nt,nt,nt,21.8%,nt,nt
Cc1ccc(S(=O)(=O)c2c(C)nn(C(C)(C)C)c2OC(=O)CC(C)C)cc1,-1.8%,-10.4%,nt,-7.9%,-1.2%,6.6%
COc1ccccc1NC(=O)Cn1c(C)cc(C)c(C#N)c1=O,-0.7%,-2.8%,nt,nt,nt,7.9%
CCCNC(=O)c1ccccc1NC(=O)c1nsc2ccccc12,-5.7%,-2.1%,nt,nt,nt,?
CCCn1c(CNc2ccccc2O)nc2ccccc21,?,28.2µM*,-3.1%,12.6µM*,14.1µM*,?
COc1ccc(C2(CNC(=O)c3ccccc3[N+](=O)[O-])CCOCC2)cc1,0.4%,3.8%,nt,-6.1%,8.4%,8.5%
Cc1ccc(C(NC(=O)C(C)C)c2cc([N+](=O)[O-])c3cccnc3c2O)cc1 (stereo unspecified),-15.8%,?,-15.3%,-2.0%,20µM*,8.0%
Cc1cccc(CC(=O)NCCc2csc(-c3ccc(C(F)(F)F)cc3)n2)c1,-23.0%,-20.6%,nt,nt,nt,0.7%
CCOC(=O)CNC(=O)c1cc(C)oc1C,-24.2%,?,-11.5%,0.0631µM*,-8.8%,?
Cn1ncc2c(Nc3ccc(Br)cc3)nc(Nc3ccc(Br)cc3)nc21,?,?,nt,?,?,10µM*
